The text below walks through data of PubChem BioAssay (NCI).

Each structure is given as a SMILES string. The panel holds about 83,000 compounds, 20% with a hit somewhere; the sample as a whole holds those more often.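 Cells were grown in 96-well plates and exposed to the test compound at a single concentration for 48 hours; results are reported as percent growth, with values below 10 considered active.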 A number with no mark means an inactive call. Active and inactive are the calls of the source.

Some test systems named below: OVCAR-8 ovarian; OVCAR-5 ovarian; OVCAR-4 ovarian; SK-OV-3 ovarian; OVCAR-3 ovarian; NCI/ADR-RES ovarian; T-47D breast; BT-549 breast; MDA-MB-435 melanoma; SW-620 colon; MCF7 breast; HCT-116 colon; HCC-2998 colon; KM12 colon; IGROV1 ovarian; HS 578T breast.
Common to all, as to assay: NCI-60 one-dose screen, 48 h (100 = growth as untreated, 0 = no growth, -100 = all killed)
What all share (conditions): 10 µM unless noted

As to `COc1ccc2c(c1)C(=O)/C(=C/c1cccc(OCC(=O)c3ccccc3)c1)CC2`, the growth in the experiment with OVCAR-8 ovarian is 78.6%; in the experiment on OVCAR-5 ovarian, 102%; in the experiment on OVCAR-4 ovarian it was 81.5%; in the experiment with SK-OV-3 ovarian it was 120%; in the experiment on OVCAR-3 ovarian, 89.2%; with NCI/ADR-RES ovarian, 80.7%. Moreover, the growth is 70.6% in the experiment on T-47D breast; 39.2% with BT-549 breast; 41.1% with MDA-MB-435 melanoma; 66% with SW-620 colon; 48.7% with MCF7 breast; 72.1% with HCT-116 colon. The growth in the experiment on HCC-2998 colon was 96.4%; with KM12 colon, 91.5%.
With `CC(=O)Oc1ccc(C23c4ccccc4C2(OC(C)=O)c2cc(OC(C)=O)ccc23)cc1` (stereo unspecified), the growth in the experiment with OVCAR-8 ovarian was 49.6%; in the experiment on OVCAR-5 ovarian, 86%; in the experiment on OVCAR-4 ovarian, 92.3%; with SK-OV-3 ovarian, 110%; with IGROV1 ovarian it was 91.9%; in the experiment with OVCAR-3 ovarian it was 78.2%. Further, the growth was 39.3% in the experiment on NCI/ADR-RES ovarian; 38.9% in the experiment on T-47D breast; 106% in the experiment with BT-549 breast; 97.9% in the experiment on MDA-MB-435 melanoma; 80.3% with SW-620 colon; 49.5% with MCF7 breast. Also, the values for the growth in the experiment on HCT-116 colon and with KM12 colon were 61.6% and 46.2%, respectively.
For `CC1=CC(=O)C(C(C)=Nc2ccccc2Cl)C(=O)O1` (stereo unspecified), the growth with OVCAR-8 ovarian was 96.9%; in the experiment with OVCAR-5 ovarian it was 151%; in the experiment with OVCAR-4 ovarian, 99.5%; in the experiment on SK-OV-3 ovarian, 104%; in the experiment on HS 578T breast, 83.6%; in the experiment with NCI/ADR-RES ovarian it was 140%. Also, the growth with T-47D breast is 105%; with BT-549 breast, 121%; with MDA-MB-435 melanoma it was 111%; in the experiment with SW-620 colon it was 91.6%; in the experiment on MCF7 breast it was 118%; in the experiment with HCT-116 colon it was 100%. Moreover, the growth in the experiment with HCC-2998 colon is 119%; with KM12 colon it was 108%.
As to `CC/C(=C\c1ccc(N(C)C)cc1)c1ccncc1`, the growth in the experiment with OVCAR-8 ovarian is 54.7%; in the experiment with OVCAR-5 ovarian it was 74%; with OVCAR-4 ovarian, 69.5%; in the experiment with SK-OV-3 ovarian, 74.6%; with IGROV1 ovarian, 49.7%; in the experiment with OVCAR-3 ovarian, 42.3%. In addition, the growth with NCI/ADR-RES ovarian is 8.26% (active); with T-47D breast, 40%; with BT-549 breast it was 65.8%; with MDA-MB-435 melanoma it was -6.41% (active); in the experiment on SW-620 colon, 19.9%; in the experiment with MCF7 breast it was 28.8%. In addition, the growth in the experiment with HCT-116 colon is 22.2%; in the experiment on HCC-2998 colon it was 66.6%; with KM12 colon, 20.4%.
As to `COc1ccc(/C=C2\NC(=S)NC2=O)cc1`, the growth with OVCAR-8 ovarian was 104%; with OVCAR-5 ovarian, 95.2%; with OVCAR-4 ovarian, 117%; with SK-OV-3 ovarian it was 83.8%; in the experiment with IGROV1 ovarian, 96%; in the experiment on OVCAR-3 ovarian, 107%. Moreover, the growth is 115% in the experiment with NCI/ADR-RES ovarian; 86.3% with T-47D breast; 105% in the experiment on BT-549 breast; 110% with MDA-MB-435 melanoma; 105% in the experiment with SW-620 colon; 99.4% with HCT-116 colon. Moreover, the growth is 117% with HCC-2998 colon and 101% in the experiment on KM12 colon.
Consider `CN1COc2ccc3ccccc3c2C1`, for which the growth in the experiment with OVCAR-8 ovarian is 93%; with OVCAR-5 ovarian, 77%; in the experiment on OVCAR-4 ovarian it was 91.7%; with SK-OV-3 ovarian, 103%; in the experiment on IGROV1 ovarian it was 86.3%; in the experiment with OVCAR-3 ovarian, 98.9%. Besides, the growth was 89.8% with NCI/ADR-RES ovarian; 88.2% with T-47D breast; 98.1% in the experiment on BT-549 breast; 106% with MDA-MB-435 melanoma; 99.7% in the experiment with SW-620 colon; 93.1% in the experiment on HCT-116 colon. The growth in the experiment on KM12 colon was 105%.
Consider `O=C(/C=C/c1ccccc1Cl)c1ccc(O)cc1`, for which the growth with OVCAR-8 ovarian was 96.8%; in the experiment on OVCAR-5 ovarian it was 138%; in the experiment on OVCAR-4 ovarian, 63.3%; in the experiment on SK-OV-3 ovarian, 86%; with HS 578T breast, 80.5%; in the experiment on NCI/ADR-RES ovarian it was 97%. The growth in the experiment with T-47D breast was 58.8%; with BT-549 breast, 55.8%; with MDA-MB-435 melanoma it was 25.1%; in the experiment on SW-620 colon it was 40.9%; in the experiment with MCF7 breast, 15%; in the experiment on HCT-116 colon it was 13.3%. Also, the growth in the experiment on HCC-2998 colon is 113%; in the experiment with KM12 colon, 6.77% (active).
In the case of `COc1cccc(CCC2C(=O)CCCC2=O)c1`, the growth with OVCAR-8 ovarian was 116%; with OVCAR-5 ovarian, 103%; in the experiment with OVCAR-4 ovarian, 124%; in the experiment with SK-OV-3 ovarian, 102%; in the experiment with IGROV1 ovarian, 111%; in the experiment with OVCAR-3 ovarian, 99.9%. Also, the growth in the experiment on NCI/ADR-RES ovarian was 110%; with T-47D breast it was 97.4%; with BT-549 breast it was 109%; with MDA-MB-435 melanoma, 119%; in the experiment on SW-620 colon it was 112%; with MCF7 breast, 108%. Also, the growth with HCT-116 colon is 114%; with HCC-2998 colon, 115%; in the experiment with KM12 colon, 106%.
For the molecule `COc1ccc(C(=O)COc2cccc(/C=C3\Oc4ccc5ccccc5c4C3=O)c2)cc1`, the growth is 70.1% with OVCAR-8 ovarian; 103% in the experiment with OVCAR-5 ovarian; 94.9% in the experiment with OVCAR-4 ovarian; 99.5% with SK-OV-3 ovarian; 72.4% in the experiment with OVCAR-3 ovarian; 93.3% in the experiment on HS 578T breast. Also, the growth in the experiment on NCI/ADR-RES ovarian was 96.4%; with T-47D breast, 37.9%; with BT-549 breast, -96.9% (active); in the experiment with MDA-MB-435 melanoma, 94.7%; in the experiment on SW-620 colon it was 19%; with MCF7 breast, 10.1%. Besides, the growth with HCT-116 colon was 29%; in the experiment with HCC-2998 colon it was 60%.
Take `Cc1ccccc1NC(=O)c1cc2ccccc2cc1O`: the growth with OVCAR-8 ovarian is 60%; with OVCAR-5 ovarian it was 77.9%; in the experiment on OVCAR-4 ovarian, 56.1%; in the experiment with SK-OV-3 ovarian it was 61.1%; in the experiment on IGROV1 ovarian, 30.2%; in the experiment on OVCAR-3 ovarian, -10.2% (active). In addition, the growth in the experiment on NCI/ADR-RES ovarian was 27.8%; with T-47D breast, 49.9%; in the experiment with BT-549 breast it was -0.275% (active); in the experiment with MDA-MB-435 melanoma it was 28.6%; in the experiment on SW-620 colon, 47.2%; in the experiment on MCF7 breast, 80.5%. For the same molecule, the results for the growth in the experiment on HCT-116 colon, in the experiment on HCC-2998 colon and in the experiment with KM12 colon were 30.3%, 81.5% and 23.4%, respectively.
Turning to `CN(C)CCCN1c2nc3ccccc3cc2Sc2cc3ccccc3nc21`, the growth was -67% (active) in the experiment on OVCAR-8 ovarian; -58.5% (active) in the experiment on OVCAR-5 ovarian; 18.9% with OVCAR-4 ovarian; -35.3% (active) with SK-OV-3 ovarian; -81.4% (active) with OVCAR-3 ovarian; 2.82% (active) with HS 578T breast. Further, the growth is -23.1% (active) with NCI/ADR-RES ovarian; -71.9% (active) in the experiment on T-47D breast; -100% (active) with BT-549 breast; -67% (active) in the experiment on MDA-MB-435 melanoma; -93.5% (active) in the experiment on SW-620 colon; -97.9% (active) in the experiment with MCF7 breast. Besides, the growth in the experiment with HCT-116 colon was -62.8% (active); with HCC-2998 colon, -71.3% (active).
